Experimental data as given in PubChem BioAssay AID720550 (National Center for Advancing Translational Sciences (NCATS), 2013).
Inconclusive results are not listed. Activity calls are given as the source filed them. The call rests on the fitted dose curve; in most records, active means well fitted curve in the direction sought with a large enough effect; inconclusive means small, poorly fitted or top-dose-only effect, or another doubt; inactive means no such curve, though single readings can be large or run the other way.

Test: qHTS for Inhibitors of Bloom's syndrome helicase (BLM): Thiazole Orange DNA Binding Counterscreen for SAR.
Excerpt: Human RecQ DNA helicases participate in maintenance of genome stability and DNA repair. While other types of helicases have been explored as targets for drug development, members of the RecQ family have remained less well characterized. Mutations of the Bloom helicase gene have been associated with the rare human genetic disease called Bloom syndrome. […] Moreover, identified inhibitors can be used in cells and animal models to examine the consequences of inhibition on the survival of cancer cells where it has been shown that BLM plays an important role.
A fluorescence-based, biochemical assay in 1536 well format was developed to evaluate inhibition of BLM DNA unwinding activity. This assay was used to screen the MLPCN library. The resulting compounds were subjected to orthogonal and secondary biochemical assays to triage the initial hits, to classify compounds based on mode of action and to derive structure activity relationships (SARs) of candidate effectors. The Thiazole Orange (ThO) DNA binding (TO-binding) is used to eliminate inhibitors that operate via nonspecific DNA binding. […]
Compounds were added to a 4 uL mixture of 50 nM DNA and 100 nM ThO via pintool transfer. The fluorescence signal (excitation 480 nm, emission 530 nm) was measured after 15 min incubation at room temperature using the ViewLux CCD imager.

With `N#Cc1ccc(NC(=O)Nc2nnc(-c3ccncc3)s2)cc1Cl` the outcome was “inactive”.

In the case of `N#Cc1ccc(NC(=O)Nc2nnc(-c3ccncc3)s2)cc1C(F)(F)F`, the outcome was “inactive”.
